In the library only some 12% were active in any assay of this set; here they are far more common.
BAZ2B inh = qHTS Assay for Inhibitors of BAZ2B. Bromodomain adjacent to zinc finger domain protein 2B (Homo sapiens), Q9UIF8. AlphaScreen BAZ2B-H3K14Ac peptide displacement. Potency, µM (highest dose often 114 µM), for inactives: top-dose activity change, negative = inhibition, hits mostly inhibitors. 360,000 tested, 4.4% active; note: % is set by controls: 0 for no effect and ±100 for the full control effect; nearly all actives have a fitted effect of over 60% in size
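In this displacement format the biotinylated H3(5-23) peptide acetylated at Lys14 serves as ligand at 50 nM, with BAZ2B at 50 nM in PBS pH 7.4 containing 0.01% Tween-20. Donor and acceptor beads are 10 ug/mL final.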
JMJD2A Tudor inh = qHTS Assay for Inhibitors of JMJD2A-Tudor Domain; Lysine-specific demethylase 4A (Homo sapiens), O75164; Potency, µM (highest dose often 114 µM), for inactives: top-dose activity change, negative = inhibition, usual class: inhibitors; 390,000 tested, 4.4% active; AlphaScreen JMJD2A-Tudor / H3K4me3 peptide binding; note: % is set by controls: 0 for no effect and ±100 for the full control effect; nearly all actives have a fitted effect of over 50% in size
Target sequence (O75164 whole entry, looked up, the tested form may be a part): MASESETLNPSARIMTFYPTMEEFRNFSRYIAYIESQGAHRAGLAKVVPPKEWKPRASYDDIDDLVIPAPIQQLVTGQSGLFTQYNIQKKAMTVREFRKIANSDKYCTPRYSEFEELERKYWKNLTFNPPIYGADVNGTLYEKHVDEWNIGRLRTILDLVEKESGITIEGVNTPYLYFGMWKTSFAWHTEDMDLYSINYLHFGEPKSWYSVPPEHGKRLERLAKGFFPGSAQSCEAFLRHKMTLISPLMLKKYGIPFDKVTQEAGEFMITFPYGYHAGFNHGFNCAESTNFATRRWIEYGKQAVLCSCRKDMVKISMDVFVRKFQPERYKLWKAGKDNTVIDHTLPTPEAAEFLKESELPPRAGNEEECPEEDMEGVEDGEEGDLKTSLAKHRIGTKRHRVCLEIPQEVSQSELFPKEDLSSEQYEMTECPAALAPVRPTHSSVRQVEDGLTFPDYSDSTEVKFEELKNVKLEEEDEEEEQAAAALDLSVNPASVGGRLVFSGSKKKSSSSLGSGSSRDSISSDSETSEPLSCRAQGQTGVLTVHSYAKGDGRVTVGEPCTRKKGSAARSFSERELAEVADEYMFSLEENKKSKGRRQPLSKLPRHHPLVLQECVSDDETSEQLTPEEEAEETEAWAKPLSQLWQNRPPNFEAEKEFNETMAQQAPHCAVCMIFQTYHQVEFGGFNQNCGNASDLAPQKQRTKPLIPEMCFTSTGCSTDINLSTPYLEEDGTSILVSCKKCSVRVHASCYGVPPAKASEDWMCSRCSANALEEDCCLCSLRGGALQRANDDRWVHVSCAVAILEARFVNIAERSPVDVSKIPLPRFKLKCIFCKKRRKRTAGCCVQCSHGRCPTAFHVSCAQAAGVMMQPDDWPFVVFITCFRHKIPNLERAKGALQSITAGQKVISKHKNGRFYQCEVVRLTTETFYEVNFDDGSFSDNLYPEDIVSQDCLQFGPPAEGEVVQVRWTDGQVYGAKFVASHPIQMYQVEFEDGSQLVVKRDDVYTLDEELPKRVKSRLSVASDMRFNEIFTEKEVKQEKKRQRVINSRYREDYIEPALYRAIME
HP1b binding inh = HTS for Inhibitors of HP1-beta Chromodomain Interactions with Methylated Histone Tails; Chromobox protein homolog 1 (Homo sapiens), P83916; AlphaScreen HP1-beta / biotin-H3K9me3 peptide binding; AID 540317, 2011; 390,000 tested, 0.56% active; Potency, µM (series often up to 114 µM), inactives show top-dose activity change, negative = inhibition, hits mostly inhibitors; note: nearly all actives have a fitted effect of over 70% in size
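Compound inhibition of the preformed complex between 50 nM HP1-beta and 50 nM biotinylated H3K9me3 peptide was read by AlphaScreen. Buffer was PBS pH 7.4 with 0.01% Tween-20. Incubations ran 30 min at room temperature, with 10 ug/mL donor/acceptor beads.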
L3MBTL1 inh = qHTS Assay for the Inhibitors of L3MBTL1 | AlphaScreen L3MBTL1–H3K9me1 peptide binding | Potency, µM (titrated, usually from 57.1 µM), without a hit: at the top dose activity, negative = inhibition, hits mostly inhibitors | 230,000 tested, 0.66% active | AID 485360, 2010; note: % is set by controls: 0 for no effect and ±100 for the full control effect; nearly all actives have a fitted effect of over 60% in size
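AlphaScreen assay: L3MBTL1 (50 nM final) was preincubated 30 min at room temperature with biotinylated H3(1-15)K9me1 peptide (75 nM final), then 30 min with library compounds; streptavidin donor and nickel chelate acceptor beads (10 ug/mL final) added, 30 min dark.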
G9a block = qHTS Assay for Inhibitors of Histone Lysine Methyltransferase G9a. Histone-lysine N-methyltransferase EHMT2 (Homo sapiens), Q96KQ7. G9a H3K9 monomethylation, AlphaScreen, 2 h. Potency, µM (highest dose often 102 µM), for the others: top-dose activity, negative = inhibition, actives largely listed as inhibitors. 350,000 tested, 8.8% active. AID 504332, 2011; note: % is set by controls: 0 for no effect and ±100 for the full control effect; nearly all actives have a fitted effect of over 75% in size
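Step 1: enzyme (final 20 nM) with compound, 15 min RT. Step 2: substrate peptide 500 nM and SAM 20 uM, 2 h RT. Step 3: anti-H3K9me1 antibody and AlphaScreen beads, 10 min, then plate read.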
Sfp inh = qHTS Assay for Inhibitors of Bacillus subtilis Sfp phosphopantetheinyl transferase (PPTase); Biochemical Sfp PPTase activity, qHTS; Potency, µM, for inactives: largest response in the series, negative = inhibition, usual class: inhibitors; 310,000 tested, 3.5% active; AID 1490, 2009;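 note: the enzyme is Sfp with the accession as filed and its product quenches rhodamine fluorescence; 0% = enzyme reaction without inhibitor and -100% = no enzyme wells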
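Reaction rates are the 30-min fluorescence difference (ex 525, em 598 nm) in wells containing 15 nM Sfp, 5 uM rhodamine-CoA and 12.5 uM BHQ-2-YbbR at pH 7.6 with 10 mM MgCl2.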
Numbers without * were called inactive; ? = inconclusive; nt = no result shown; ! = a repeat was not active; [ ] = another dose, or the depositor's remark. Calls come from the whole dose curve; as a rule, active = well fitted curve in the direction sought with a large enough effect; inconclusive = small, poorly fitted or top-dose-only effect, or another doubt; inactive = no such curve, though single readings can be large; an effect the other way counts as inactive or inconclusive. Potency is the fitted concentration of half-maximal effect.

SMILES	BAZ2B inh	JMJD2A Tudor inh	HP1b binding inh	L3MBTL1 inh	G9a block	Sfp inh
Cn1c(O)c(C=Nc2ccc(N3CCOCC3)cc2)c(=O)n(C)c1=S	1%	-4%	9%	nt	2%[59 µM]	-5%
O=C(CNC(=O)c1ccncc1)N/N=C/c1ccccn1	79µM*	?	8%	nt	-31%	56µM*
CC(=O)c1ccc(N=Nc2ccc(N(C)C)cc2)cc1	1.1µM*	-31%	-19%	-3%	-51%	-3%
CC1(C)CC(=O)C2=C(C1)N(c1ccccc1C#N)C(N)=C(C#N)C2c1cccs1 (centres undefined)	56µM*	?	-5%	nt	40µM*	-17%
CC(/C=C/c1ccco1)=N\NC(=O)c1cccc(Cl)c1	6%	-31%	-16%	3%	5%[59 µM]	?
COc1ccc(-n2c(SCC(=O)c3ccccc3)nc3c([nH]c4ccccc43)c2=O)cc1	3%	-16%	18%[57 µM]	nt	3%[59 µM]	nt
CCOC(=O)c1c[nH]c2c(C)ccc(Cl)c2c1=O	-18%	28µM*	6%	0%[11.4 µM]	6%	9%
O=C(Nc1ccc(-c2nnn(CC(=O)N3CCN(C(=O)c4ccco4)CC3)n2)cc1)c1ccc(F)cc1	79µM*	-5%[11.4 µM]	54%	19%	56µM*	6%
CCOC(=O)c1ccc(-n2c(CN(CC)CC)nc3ccc([N+](=O)[O-])cc3c2=O)cc1	nt	?	23%	nt	10µM*	22µM*
FC(F)(F)c1ccc(Cl)c(-n2c(Cc3cccs3)n[nH]c2=S)c1	?	?	16%	31%	nt	79µM*
CCOc1ccc(Nc2ncnc3c2nc2n3CCCC2)cc1	-20%	-9%	46%	nt	-1%[59 µM]	nt
CCOc1ccc(-c2cc(OC(=O)c3ccc(F)cc3)c3c(C)oc(C)c3c(=O)c2)cc1	?	?	-9%	nt	?	nt
CC1=CC(C)(C)n2c(O)c(N=N)c3c(C)ccc1c32	?	45µM*	-16%[57 µM]	-7%	50µM*	12%
CCOc1ccccc1Nc1ccc(C(=O)O)cc1NC(C)=O	-18%	-9%	28%	11%	-34%[59 µM]	56µM*
CC(C(=O)Nc1ccccc1F)N1CCN(C)CC1 (centres undefined)	50µM*	nt	nt	nt	?	?
CCN1C(=O)/C(=C/N(C(C)=O)c2ccccc2)N(c2ccccc2)C1=S	-37%	-20%	18%	nt	?	2%
COc1ccccc1C(=O)NC(=S)/C=C1/N(C)c2ccccc2C1(C)C	11µM*	16µM*	-85%	13µM*	10µM*	?
CCOC(=O)CCc1c(C)nc(SCCN2CCCC2)c(C#N)c1C	-18%	-9%[57.1 µM]	51%	-5%	40µM*	-4%
Cc1cc(OCCN2CCCCCC2)ccc1[N+](=O)[O-]	56µM*	?	?	5%	25µM*	12%
Cc1c(NC(=O)CN2CCN(c3ccccc3)CC2)c(=O)n(-c2ccccc2)n1C	7%	-14%	32%	-7%	-7%	11%
CN1c2ccsc2/C(=N/NC(=O)c2c(F)cccc2F)CS1(=O)=O	-27%	?	29%	nt	45%[59 µM]	-6%
CCCN(C(=O)Cn1nc(C)c([N+](=O)[O-])c1C)c1c(N)n(Cc2ccccc2)c(=O)[nH]c1=O	9%	-3%	21%	-1%	45µM*	nt
CCOCCCn1c(=S)[nH]c2cc(C(=O)N3CCN(C)CC3)ccc2c1=O	?	22µM*	15%	2%	?	-25%
COc1ccccc1OCc1ccc(C(=O)N2CCN(C(=O)c3ccco3)CC2)cc1	3%	-26%	1%	nt	45µM*	-23%
C[C@@H]1OC(OC2C(OC3CC[C@@]4(C)C5CC=C6C7CC(C)(C)CC[C@@]7(C(=O)O)CCC6(C)C5(C)CCC4[C@]3(C)CO)OCC(O)C2O)C(O)C(O)C1O (some centres undefined)	nt	nt	nt	nt	nt	-3%
SMILES	BAZ2B inh	JMJD2A Tudor inh	HP1b binding inh	L3MBTL1 inh	G9a block	Sfp inh
CC1=C(C)C(C)=C(C#N)C(=C(C#N)C#N)N1	?	-19%	6%	9%	40µM*	-18%
Cc1nc(N2CCN(C)CC2)c2nnn(Cc3ccccc3)c2n1	nt	-5%	55%	nt	nt	nt
Cc1ccc2c(c1)/C(=C/c1ccc(F)cc1)C(=O)N2	-34%	?	-6%	nt	-24%	-10%
CC(=O)OCC1OC(C#Cc2ccc(C(C)(C)C)cc2)C=CC1OC(C)=O (centres undefined)	nt	nt	nt	nt	nt	-15%
COc1ccccc1NC(=O)CSCc1cc(=O)n2c(C)csc2n1	-24%	-11%	42%	nt	5%	10%
CCOc1ccc(C(c2c(C)[nH]n(-c3ccccc3)c2=O)c2c(C)[nH]n(-c3ccccc3)c2=O)cc1OC	?	?	?	nt	8.9µM*	nt
O=S(=O)(c1ccc(Br)cc1)N1CCOCC1	nt	6%	13%	nt	nt	nt
COc1ccc(/C=N/NC(=O)c2cc(-c3ccccc3)nc3ccccc23)c(C(=O)O)c1OC	-1%	-1%	41%	nt	3%	28%
CCOc1ccccc1-c1nnc2n1N=C(c1cccc(OC)c1)CS2	nt	-32%	nt	nt	nt	-29%
CCN(CC)CCNC(=O)c1c(C)[nH]c(/C=C2\C(=O)Nc3ccc(F)cc32)c1C	nt	nt	nt	nt	?	1%
CCOC(=O)c1cnc2ccc(Cl)cc2c1Nc1ccc(S(=O)(=O)Nc2ncccn2)cc1	-20%	-6%	26%	8%	-5%	11%
CC1(C)O[C@H]2C[C@@H]3[C@H]4CCC5=CC(=O)CC[C@@]5(C)[C@]4(F)[C@@H](O)C[C@@]3(C)[C@@]2(C(=O)CCl)O1	nt	nt	nt	nt	32%[21.5 µM]	15%
COc1ccc(C2C(C(=O)c3ccccc3)N3c4ccccc4C=CC3C2[N+](=O)[O-])cc1 (centres undefined)	?	-23%	-5%	nt	35µM*	6%
COc1ccccc1C(=O)O/N=C(\N)c1ccccn1	16%	-16%	15%	22%	nt	-17%
Cc1cc(C)nc(NC(=O)c2ccc(Br)cc2)n1	-10%	-10%	-9%	nt	?	4%
CN(C)c1ccc(C(=S)NCc2ccco2)cc1	?	?	?	?	?	14µM*

Assay outcomes (PubChem)
